The values that follow come from the supplement of paper PMC9135407.

Structures are written as SMILES. “And” between values parts separate entries of the source, which are not always exact repeats. Equal entries are not always repeated. Structures can show the parent of a compound that is named as a salt. Out of some 5,800 compounds screened, about 620 (11%) showed activity. This excerpt belongs to a sample that is enriched for actives. A number with no mark means an inactive call.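 Rule for the calls: active = score above a cut-off or among the top three wells of a plate; in these data no inactive exceeds 0.85.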

The test system of this test is primary human hepatic stellate cells (donor 1). Briefly: scaled lipid accumulation score (0 = DMSO-like, 1 = nortriptyline-like); higher = stronger HSC inactivation (lipid re-accumulation), active = hit call of the paper. The conditions noted are these: 48 h.
[1] abbreviates: library stock concentration: 10 mM.
Setting [2] is: library stock concentration: 3.33 mM.
Setting [3] is: library stock concentration: 80 uM.
The mark [4] stands for this setting: library stock concentration: 400 uM.
Where [5] appears, read: library stock concentration: 2 mM.

For the compound `Cc1c(C)c2c(c(C)c1O)CCC(C)(CCCC(C)CCCC(C)CCCC(C)C)O2` (stereo not drawn) [Alpha-tochopherol], the “scaled lipid accumulation score” value under setting [1] was no more than 0. With `COc1cc(C[C@H]2C(=O)OC[C@@H]2Cc2ccc(OC)c(OC)c2)ccc1O` [Arctigenin], the “scaled lipid accumulation score” value under setting [1] is no more than -0.006. For `C/C(=N\NC(=O)C1C(=O)NCC1c1ccccc1)c1cccc(Br)c1` (stereo not drawn), under setting [1], the “scaled lipid accumulation score” value is no more than -0.001. For the compound `CCOC(=O)C1=C(N)Oc2ccc(Br)cc2C1C(C#N)C(=O)OCC` (stereo not drawn), the “scaled lipid accumulation score” value is 0.391 under setting [2] and 0.006 under setting [1]. Take `CCOC(=O)C1=C(N)Oc2ccc(Br)cc2[C@H]1[C@H](C#N)C(=O)OCC`: the “scaled lipid accumulation score” value under setting [1] is 1.15 (active). Take `CCCCCCCCCCCCCCCC(=O)OCC(O)C1OC(=O)C(O)=C1O` [L-Ascorbyl 6-palmitate]: the “scaled lipid accumulation score” value reads like this: under setting [2], 0.009; under setting [1], no more than 0. Take `CC1(CN2CCC(n3c(=O)[nH]c4ccccc43)CC2)OCc2ccccc2-n2cccc21` (stereo not drawn): under setting [1], the “scaled lipid accumulation score” value is 0.057. With `O=C(Nc1cc(Cl)cc2c1[nH]c1cnccc12)c1cccnc1` [IKK Inhibitor X], under setting [2], the “scaled lipid accumulation score” value is no more than 0.

`C#Cc1cccc(Nc2ncnc3cc(OC)c(OCCCCCCC(=O)NO)cc23)c1`: the “scaled lipid accumulation score” value runs as follows: under setting [2], 0.652; under setting [1], 0.306. As for `COc1cc2ncnc(N3CCN(C(=O)Nc4ccc(Oc5ccccc5)cc4)CC3)c2cc1OC`, the “scaled lipid accumulation score” value reads like this: under setting [3], no more than -0.001; under setting [4], no more than -0.001; under setting [5], no more than -0.001; under setting [1], no more than -0.001. Turning to `COc1cc2c(N3CCN(C(=O)Nc4ccc(OC(C)C)cc4)CC3)ncnc2cc1OCCCN1CCCCC1` [listing 1 of 2 here], the “scaled lipid accumulation score” value reads like this: under setting [4], 0.045; under setting [5], 0.538; under setting [1], 0.65. For `C#Cc1cccc(Nc2ncnc3cc(OCCOC)c(OCCOC)cc23)c1`, the “scaled lipid accumulation score” value runs as follows: under setting [3], no more than -0.009; under setting [4], ≤ -0.009 and ≤ -0.005; under setting [5], ≤ -0.009 and ≤ -0.005; under setting [1], 0.052 and 0.04. `COc1cc2ncnc(N3CCN(C(=O)Nc4ccc(Oc5ccccc5)cc4)CC3)c2cc1OC` [PDGF Receptor Tyrosine Kinase Inhibitor III]: under setting [2], the “scaled lipid accumulation score” value was no more than 0. `COc1cc2ncnc(Nc3ccc(NC(=O)c4ccccc4)cc3)c2cc1OC` [Aurora Kinase Inhibitor II]: the “scaled lipid accumulation score” value under setting [2] was no more than 0. `COc1cc2c(Nc3ccc(NC(=O)c4ccccc4)cc3)ncnc2cc1OCCCN1CCOCC1` [listing 1 of 4 here]: the “scaled lipid accumulation score” value under setting [1] was 1.03 (active). Consider `COc1cc2c(Nc3ccc(NC(=O)c4ccccc4)cc3)ncnc2cc1OCCCN1CCOCC1` [listing 2 of 4 here], for which the “scaled lipid accumulation score” value runs as follows: under setting [2], 1.06 (active); under setting [1], 1.11 (active). For the compound `COc1cc2c(N3CCN(C(=O)Nc4ccc(OC(C)C)cc4)CC3)ncnc2cc1OCCCN1CCCCC1` [Tandutinib (MLN518)], the “scaled lipid accumulation score” value by setting is: under setting [2], 0.295; under setting [1], 0.406. With `COc1cc2c(Nc3ccc(NC(=O)c4ccccc4)cc3)ncnc2cc1OCCCN1CCOCC1` [listing 3 of 4 here], the “scaled lipid accumulation score” value under setting [1] was 1.14 (active). `C#Cc1cccc(Nc2ncnc3cc(OCCOC)c(OCCOC)cc23)c1` [Erlotinib HCl (OSI-744)]: the “scaled lipid accumulation score” value is no more than 0 under setting [2] and no more than 0 under setting [1]. With `C#Cc1cccc(Nc2ncnc3cc(OCCOC)c(OCCOC)cc23)c1` [Erlotinib], the “scaled lipid accumulation score” value (library stock concentration: 5.1 mM) was no more than -0.006. As for `COc1cc2c(N3CCN(C(=O)Nc4ccc(OC(C)C)cc4)CC3)ncnc2cc1OCCCN1CCCCC1` [listing 2 of 2 here], the “scaled lipid accumulation score” value under setting [1] was 1.24 (active).

For the compound `COc1cc2c(Nc3ccc(NC(=O)c4ccccc4)cc3)ncnc2cc1OCCCN1CCOCC1` [listing 4 of 4 here], the “scaled lipid accumulation score” value is no more than -0.001 under setting [3], no more than -0.009 under setting [4] and 0.256 under setting [5].
